Reference: PubChem BioAssay (Tox21)
Records with an inconclusive call do not appear. Activity calls are given as the source filed them. Calls follow the shape of the dose curve; as a rule, active = well fitted curve in the direction sought with a large enough effect in the repeat runs; inconclusive = weak or mixed curves; inactive = no such curve, though single readings can be large; an effect the other way counts as inactive or inconclusive.

Assay: qHTS assay to identify small molecule agonists of the sonic hedgehog signaling (Shh) pathway - cell viability counter screen (AID 1259366); also: nearly all actives have a fitted effect of over 50% in size
Details: NIH/3T3 Gli1-Luc viability, CellTiter-Fluor, 24 h; series mostly up to 92.4 µM; viability change, negative = cytotoxic: at the top concentration
How it was run: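 CellTiter-Fluor fluorescence read-out, 1 hr at 37C, added after 23hr compound exposure. Cells: 3T3 Gli1-Luc, an NIH/3T3 clone with stably integrated Gli1-Luc reporter, plated 4hr before compound.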
% is scaled to controls: 0 for no effect and ±100 for the full control effect; potency is read from the fitted curve at half-maximal effect.

Row | SMILES | viability change, negative = cytotoxic | Potency
1 | BrCCc1ccccc1 | 2.33% (inactive) | –
2 | CCC1(c2cccc(O)c2)CCCCN(C)C1 (centres undefined) | -21.4% [at 42.5 µM] (inactive) | –
3 | CN1COCN(Cc2cnc(Cl)s2)/C1=N\[N+](=O)[O-] | 3.15% (inactive) | –
4 | CCCCS(=O)(=O)Cl | 6.91% (inactive) | –
5 | O=C(O)CBr | 5.05% (inactive) | –
6 | CCCC(C)(COC(N)=O)COC(N)=O | -10% (inactive) | –
7 | COC1=CC(=O)O[C@@H](/C=C/c2ccccc2)C1 | 3.73% (inactive) | –
8 | CC(Cl)(Cl)Cl | -2.89% (inactive) | –
9 | C=CCN1CC[C@]23CCCC[C@H]2[C@H]1Cc1ccc(O)cc13 | -20.3% [at 42.5 µM] (inactive) | –
10 | Cn1c(N)nc2c3cccnc3ccc21 | – | 26 µM (active)
11 | CCOC(=O)C(SP(=S)(OC)OC)c1ccccc1 (centres undefined) | 5.77% (inactive) | –
12 | O=c1[nH]c2ccccc2o1 | -3.68% (inactive) | –
13 | CC1=C2[C@H]3OC(=O)[C@@H](C)[C@@H]3CC[C@@]2(C)C=CC1=O | -5.9% [at 42.5 µM] (inactive) | –
14 | O=C(O)C(F)(F)C(F)(F)C(F)(F)C(F)(F)C(F)(F)C(F)(F)F | 17.3% (inactive) | –
15 | Cl/C=C/CCl | 4.14% (inactive) | –
16 | CC(C)C(C)(N)C#N (centres undefined) | -0.0154% (inactive) | –
17 | CCC(=O)c1ccc(Cl)cc1 | -0.872% (inactive) | –
18 | CCN1CCCC1CNC(=O)C(O)(c1ccccc1)c1ccccc1 (centres undefined) | -2.6% [at 42.5 µM] (inactive) | –
19 | C=CC(=O)OCCN(C)C | 1.73% (inactive) | –
20 | N#CC(Br)(Br)C(N)=O | -0.834% (inactive) | –
21 | O=[N+]([O-])c1cccc(CCl)c1 | -1.72% (inactive) | –
22 | CC(C)c1ccc(O)cc1 | 8.16% (inactive) | –
23 | CC(C)(C)C(=O)C(Cl)Cl | 16.9% (inactive) | –
24 | C=C(Cl)CSC(=S)N(CC)CC | 1.56% (inactive) | –
25 | CCOC(=O)N(C)N=O | 4.54% (inactive) | –
26 | [P]#[In] | -1.23% (inactive) | –
27 | c1ccc2c(c1)CCNC2 | 8.08% (inactive) | –

Assay: qHTS assay to identify small molecule antagonists of the sonic hedgehog signaling (Shh) pathway - cell viability counter screen (AID 1259367); also: nearly all actives have a fitted effect of over 55% in size
Details: NIH/3T3 Gli1-Luc viability, CellTiter-Fluor, 24 h; series mostly up to 92.4 µM; viability change, negative = cytotoxic: at the top concentration
How it was run: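 Cells: 3T3 Gli1-Luc, 2,000/well, 4 hr pre-incubation. Compounds in DMSO, then conditioned medium. Incubation 24 hr, 37C, 5% CO2. CellTiter-Fluor at 23 hr, 1 hr, fluorescence.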

Row | SMILES | viability change, negative = cytotoxic | Potency
28 | CON(C)C(=O)Nc1ccc(Br)c(Cl)c1 | 3.6% (inactive) | –
29 | CON(C)C(=O)Nc1ccc(Br)cc1 | 6.82% (inactive) | –
30 | CCOC(=O)COc1ccc(Cl)cc1Cl | 2.71% (inactive) | –
31 | C[C@@H](N)[C@@H](O)c1ccccc1 | 2.68% [at 42.5 µM] (inactive) | –
32 | BrCCc1ccccc1 | -5.41% (inactive) | –
33 | CN1COCN(Cc2cnc(Cl)s2)/C1=N\[N+](=O)[O-] | 0.131% (inactive) | –
34 | O=C(O)CBr | 0.248% (inactive) | –
35 | CCCC(C)(COC(N)=O)COC(N)=O | -12% (inactive) | –
36 | COC1=CC(=O)O[C@@H](/C=C/c2ccccc2)C1 | -6.47% (inactive) | –
37 | CC(Cl)(Cl)Cl | -4.4% (inactive) | –
38 | C=CCN1CC[C@]23CCCC[C@H]2[C@H]1Cc1ccc(O)cc13 | -8.74% [at 42.5 µM] (inactive) | –
39 | Cn1c(N)nc2c3cccnc3ccc21 | – | 26 µM (active)
40 | CCOC(=O)C(SP(=S)(OC)OC)c1ccccc1 (centres undefined) | 0.465% (inactive) | –
41 | O=c1[nH]c2ccccc2o1 | 1.58% (inactive) | –
42 | O=C(O)C(F)(F)C(F)(F)C(F)(F)C(F)(F)C(F)(F)C(F)(F)F | 7.12% (inactive) | –
43 | Cl/C=C/CCl | -0.533% (inactive) | –
44 | CC(C)C(C)(N)C#N (centres undefined) | 0.772% (inactive) | –
45 | CCC(=O)c1ccc(Cl)cc1 | -1.3% (inactive) | –
46 | CCN1CCCC1CNC(=O)C(O)(c1ccccc1)c1ccccc1 (centres undefined) | -1.3% [at 42.5 µM] (inactive) | –
47 | C=CC(=O)OCCN(C)C | 0.567% (inactive) | –
48 | N#CC(Br)(Br)C(N)=O | – | 54.5 µM (active)
49 | O=[N+]([O-])c1cccc(CCl)c1 | -0.686% (inactive) | –
50 | CC(C)c1ccc(O)cc1 | 6.67% (inactive) | –
51 | CC(C)(C)C(=O)C(Cl)Cl | 5.73% (inactive) | –
52 | C=C(Cl)CSC(=S)N(CC)CC | -7.61% (inactive) | –
53 | CCOC(=O)N(C)N=O | 1.04% (inactive) | –
54 | [P]#[In] | 0.264% (inactive) | –
